40 molecules from PubChem BioAssay (NCATS) can be followed below.

Results filed as inconclusive are left out. Values without a mark were called inactive. Calls of active or inactive are those of the source. Calls come from the whole dose curve; as a rule, active = well fitted inhibition curve with a large enough effect; inconclusive = small, poorly fitted or top-dose-only effect; inactive = flat fitted curve, though single readings scatter.
% is set by controls: 0 for no effect and ±100 for the full control effect.

Calcium and integrin-binding protein 1 (Homo sapiens), sequence (Q99828 whole entry, looked up): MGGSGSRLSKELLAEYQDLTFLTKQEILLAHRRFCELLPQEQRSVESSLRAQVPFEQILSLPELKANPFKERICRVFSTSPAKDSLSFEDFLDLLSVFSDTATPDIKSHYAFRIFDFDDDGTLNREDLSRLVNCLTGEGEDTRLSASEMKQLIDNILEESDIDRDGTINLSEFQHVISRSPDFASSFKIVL

The target in this assay is Calcium and integrin-binding protein 1 (Homo sapiens) (UniProt Q99828). In words: Primary qHTS for Identification of Calcium Integrin Binding Protein 1 (CIB1) Competitor (AID 1508620).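 Note: GST tagged CIB1 binding a fluorescein labelled alphaIIb integrin peptide tracer; top concentration of the series differs between compounds.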 The conditions noted are these: CIB1-GST / FITC-alphaIIb peptide fluorescence polarization; series mostly up to 114 µM; activity change, negative = inhibition: at the top concentration. In outline:
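CIB1-GST (1 uM final) and compound incubated 15 min at room temperature before adding FITC-alphaIIb peptide tracer (100 nM final). Competition for binding read by fluorescence polarization (ex 480, em 540) after another 15 min at room temperature.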
In general terms: In qHTS, concentration-response curves come from the screen itself.
With `Cc1ccc(CCN2C(=O)c3ccc(C(=O)O)cc3C2=O)cc1`, the “activity change, negative = inhibition” value was -4.65%.

Regarding `Cc1ccc(NS(=O)(=O)c2cc3c(cc2Cl)CCC(=O)N3)cc1C`, the Potency entry was “inactive”.

As for `CCOc1cc2c(cc1OCC)CN(C(=O)c1cc3sccc3n1Cc1ccccc1)CC2`, the “activity change, negative = inhibition” value is 4.43%.

With `Cc1nc(NCc2ccc(-c3ccnc(C(F)(F)F)c3)cc2)c2ccccc2n1`, the “activity change, negative = inhibition” value is 23.5%.

As for `CCCN1CCN(c2cccc(Nc3nn4c(=O)c5ccccc5nc4s3)c2)CC1`, the Potency entry is “inactive”.

On to `COc1cccc(C2=Nn3c(nnc3-c3ccccc3O)SC2)c1`, for which the “activity change, negative = inhibition” value was 3.5%.

In the case of `CSc1ccc(CNc2ncnc3ccc(-c4c(C)noc4C)cc23)cc1`, the “activity change, negative = inhibition” value is 4.78%.

On to `COc1cc(-c2nc(Nc3ccc(F)c(F)c3)c3ccccc3n2)c(F)cn1`, for which the “activity change, negative = inhibition” value is 1.3%.

Regarding `CCn1cnc2c(NCc3cccnc3)nc(C#N)nc21`, the “activity change, negative = inhibition” value was 3.43%.

As for `O=C(OCC#CCSc1nnc(-c2cccc3ncccc23)o1)c1ccc(F)cc1`, the “activity change, negative = inhibition” value was 4.08%.

For `Cc1cnc(-c2ccccc2C(C)C)nc1NCc1ccc(C2CCCNC2)cc1` (stereo not given), the “activity change, negative = inhibition” value is 0.936%.

For `CNC(=O)C1CCN(c2nc(-c3ccc(Br)cc3)cs2)CC1`, the “activity change, negative = inhibition” value is -0.533%.

In the case of `COc1ccc(OC)c(C2=Nn3c(nnc3-c3cccc(OC)c3OC)SC2)c1`, the “activity change, negative = inhibition” value was -2.66%.

Consider `O=C(OCC#CCSc1nnc(-c2ccccc2)o1)c1ccc(F)cc1`, for which the “activity change, negative = inhibition” value is 4.65%.

Consider `Cc1c(P(=S)(c2ccccc2)c2ccccc2)c2ccccc2n1C(=O)NCc1ccccc1`, for which the “activity change, negative = inhibition” value was 3.86%.

With `Cc1cc(-c2nnc3n2CCCCC3)c(C)n1-c1ccncc1`, the “activity change, negative = inhibition” value was -1.22%.

For the molecule `Cc1cc(C)nc(NC(=S)N2CCN(c3ccc4occc4c3)CC2)c1`, the “activity change, negative = inhibition” value was -10.3%.

In the case of `Cc1cnc(N2CCC(C(N)=O)CC2)nc1-c1cccc(N(C)C)c1`, the “activity change, negative = inhibition” value is -1.73%.

With `COc1ccc(C2Nc3cccc(OC)c3C(=O)N2Cc2ccccc2)cc1COc1ccc(NC(C)=O)cc1` (stereo not given), the “activity change, negative = inhibition” value was 8.32%.

In the case of `CC(=O)Nc1cc2c(s1)CNCC2`, the “activity change, negative = inhibition” value was 2.06%.

Take `Cc1cc(C)n2ncc(C(=O)NCc3ccco3)c2n1`: the “activity change, negative = inhibition” value is -9.66%.

Regarding `Cc1ccc(OCCn2c(CCNC(=O)c3ccccc3[N+](=O)[O-])nc3ccccc32)cc1`, the “activity change, negative = inhibition” value was 7.44%.

Regarding `Cc1cc(C)nc(NC(=S)N2CCN(c3ccc4ncccc4c3[N+](=O)[O-])CC2)c1`, the “activity change, negative = inhibition” value is -13.2%.

Turning to `O=C(Nc1cncc(Cc2ccccc2)c1)c1ccc(-c2cccc([N+](=O)[O-])c2)o1`, the “activity change, negative = inhibition” value is -1.53%.

On to `Cc1ccc2nc(NC3=NC4(CCCC4)C4=C(CCCC4=O)N3)oc2c1`, for which the “activity change, negative = inhibition” value is -16%.

In the case of `O=C(O)c1ccccc1OC1=NS(=O)(=O)c2ccccc21`, the “activity change, negative = inhibition” value is 1.4%.

With `CC(C)c1cccc(-n2cnc3cc(C(=O)N4CCCCC4)ccc32)c1`, the “activity change, negative = inhibition” value was -2.36%.

As to `Cc1ccc(-c2ccnn(CC(=O)N(C)C(C)c3ccco3)c2=O)cc1` (stereo not given), the “activity change, negative = inhibition” value is -10.3%.

As for `O=C(O)c1ccccc1-c1noc(-c2ccccc2F)n1`, the “activity change, negative = inhibition” value was 2.71%.

In the case of `Fc1cnc(-c2ccccc2C(F)F)nc1NCc1ccc(-c2cccnc2)cc1`, the “activity change, negative = inhibition” value was -2.09%.

Take `O=[N+]([O-])c1ccccc1NCc1ccc(O)c2ncccc12`: the “activity change, negative = inhibition” value was 5.31%.

As to `Cc1nc(CCNc2ncnc3ccc(-c4ccc5c(c4)OCO5)cc23)cs1`, the “activity change, negative = inhibition” value was 3.7%.

`S=C(Nc1ccc(Cl)c(Cl)c1)Nc1nnc(-c2ccncc2)s1`: the “activity change, negative = inhibition” value is -13.9%.

For the molecule `Cc1cc(C)nc(NC(=S)N2CCN(c3ncccc3C(F)(F)F)CC2)c1`, the Potency entry was “inactive”.

Regarding `O=[S+]([O-])(c1c(F)cccc1F)N1CCN([S+](=O)([O-])c2cccc3nonc23)CC1`, the “activity change, negative = inhibition” value is -0.115%.

In the case of `NC(=O)C1CCN(c2nc(-c3ccc(Br)cc3)cs2)CC1`, the “activity change, negative = inhibition” value was 2.98% [at 384 µM].

In the case of `Cc1cc(C)nc(NC(=S)N2CCN(c3ccc(N4CCCC4)nn3)CC2)c1`, the “activity change, negative = inhibition” value was -0.317%.

Consider `CC(C)(C)c1ccc(NC(=O)c2cccs2)cn1`, for which the “activity change, negative = inhibition” value was -1.02%.

Regarding `Fc1ccccc1-c1nc(-c2ccccc2)no1`, the “activity change, negative = inhibition” value was 4.21%.

Regarding `COc1ccc(NC(=O)c2cccnc2)cc1S(=O)(=O)Nc1ccc(Br)cc1`, the “activity change, negative = inhibition” value is -0.452%.
